Many of the other results were omitted from the sample, so hits are more common in it than they were.
STK33 kin inh: blocks human STK33 kinase activity. Q9BYT3. ADP-Glo luminescence, MBP substrate. inhibition, % at 12.5 µM. 27,000 compounds, 0.44% hits. AID 2322; in the data active = inhibition above about 20%; inconclusive = no clear call, values can overlap the other calls
Target sequence (Q9BYT3 whole entry, looked up): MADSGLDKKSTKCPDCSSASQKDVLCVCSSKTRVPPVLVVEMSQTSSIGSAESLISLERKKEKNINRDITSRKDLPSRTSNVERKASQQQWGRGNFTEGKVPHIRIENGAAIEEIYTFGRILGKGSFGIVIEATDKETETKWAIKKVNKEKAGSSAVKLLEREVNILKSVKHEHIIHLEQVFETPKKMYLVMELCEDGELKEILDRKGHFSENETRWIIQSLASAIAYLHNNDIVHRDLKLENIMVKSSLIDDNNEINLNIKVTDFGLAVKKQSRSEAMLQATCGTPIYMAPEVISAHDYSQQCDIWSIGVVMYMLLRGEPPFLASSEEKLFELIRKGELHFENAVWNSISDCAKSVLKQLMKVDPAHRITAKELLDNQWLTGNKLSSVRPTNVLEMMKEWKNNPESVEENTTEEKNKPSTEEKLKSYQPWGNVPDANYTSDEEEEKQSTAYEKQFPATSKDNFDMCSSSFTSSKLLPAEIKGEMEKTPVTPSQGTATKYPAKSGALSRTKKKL
PD-1 reverse act: reversal of PD-1 mediated T-cell inhibition; primary human CD4 T cells, PD-L1 beads, CellTiter-Glo 96 h; activation, % (no concentration beside the values); AID 2316; 29,000 tested, under 10 active; call rule not given here;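 note: 0% = median vehicle wells and 100% = positive control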
NOMO-1 viab: STK33 inhibitor candidate reducing NOMO-1 cell viability; NOMO-1 AML viability, CellTiter-Glo luminescence, 72 h; inhibition, % (no concentration beside the values); 37,000 compounds, 7.5% hits; in the data active = inhibition above about 80%; inconclusive = no clear call, values can overlap the other calls
Active calls of the source: *.

Nc1nc(COc2cccc3cccnc23)nc(Nc2ccccc2)n1 was read as STK33 kin inh 1, PD-1 reverse act -8 and NOMO-1 viab 91*.
For CN1CCN(c2ncc3c(=S)[nH]c(=S)[nH]c3n2)CC1 the results were PD-1 reverse act 0 and NOMO-1 viab 5.
`C[C@@H]1CN([C@H](C)CO)C(=O)c2cccc(NC(=O)Nc3ccc4c(c3)OCO4)c2O[C@@H]1CN(C)Cc1ccc(C(F)(F)F)cc1` gave PD-1 reverse act 0 and NOMO-1 viab 44.
Screening O=C(CSc1nnc(-c2ccccc2O)n1-c1ccccc1)N1CCN(c2ccccc2)CC1 returned STK33 kin inh 0, PD-1 reverse act -2 and NOMO-1 viab 22.
Screening COc1ccc(NC(=O)Nc2cccc3c2O[C@H](CN(C)S(=O)(=O)c2ccc(OC)cc2)[C@@H](C)CN([C@H](C)CO)C3=O)cc1 returned PD-1 reverse act 2 and NOMO-1 viab -1.
For COc1ccc(S(=O)(=O)N(C)CC(=O)Nc2ccc3c(c2)OCCO3)cc1Cl the results were STK33 kin inh 2, PD-1 reverse act 2 and NOMO-1 viab 1.
For CCn1cc(C(C)NC(=S)Nc2cccc([N+](=O)[O-])c2)c(C)n1 (stereo unspecified) the results were STK33 kin inh -1, PD-1 reverse act 1 and NOMO-1 viab 2.
CC(C)S(=O)(=O)c1cscc1NC(=O)c1ccc(-c2cc(C(F)(F)F)nn2C)s1 was read as PD-1 reverse act 1 and NOMO-1 viab inconclusive.
Screening COc1ccc(NC(=O)c2ccc(OC(C)C(=O)Nc3ccccc3C(F)(F)F)cc2)cc1Cl (stereo unspecified) returned STK33 kin inh 0, PD-1 reverse act 1 and NOMO-1 viab 39.
C[C@@H]1CN([C@H](C)CO)C(=O)c2cccc(NC(=O)Nc3ccc4c(c3)OCO4)c2O[C@H]1CN(C)Cc1ccc2c(c1)OCO2 was read as NOMO-1 viab 101*.
Screening O=C(CC1NC2CCCCC2NC1=O)Nc1ccc([N+](=O)[O-])cc1 (stereo unspecified) returned STK33 kin inh 9, PD-1 reverse act 2 and NOMO-1 viab 1.
Cc1noc(C)c1S(=O)(=O)Nc1cccc2c1O[C@@H](CN(C)Cc1ccc(C(=O)Nc3ccccc3N)cc1)[C@@H](C)CN([C@H](C)CO)C2=O was read as PD-1 reverse act 1 and NOMO-1 viab 83*.
C[C@@H]1CN([C@@H](C)CO)C(=O)c2cc(NC(=O)NC3CCCCC3)ccc2O[C@@H]1CN(C)Cc1ccc(-c2ccccc2)cc1 was read as STK33 kin inh 1, PD-1 reverse act -6 and NOMO-1 viab 117*.
Screening COc1cc(-c2oc3cc(O)c(OC)c(O)c3c(=O)c2OC)ccc1O returned STK33 kin inh 16, PD-1 reverse act -1 and NOMO-1 viab 120*.
C[C@H]1CN([C@@H](C)CO)C(=O)c2cccc(NC(=O)CCCCCC(=O)Nc3ccccc3N)c2O[C@H]1CN(C)Cc1ccc(C(F)(F)F)cc1 was read as PD-1 reverse act 0 and NOMO-1 viab 100*.
`Cc1[nH]c2ccccc2c1/C=C/c1nc2ccccc2c(=O)n1CCCO` gave STK33 kin inh 2, PD-1 reverse act -2 and NOMO-1 viab 4.
Screening COC(=O)c1cccc(NC(=O)CN(c2ccc(Cl)c(C(F)(F)F)c2)S(C)(=O)=O)c1C returned STK33 kin inh -5, PD-1 reverse act -1 and NOMO-1 viab 142*.
`CC1CCc2c(sc3ncn(CC(=O)Nc4c(C(C)C)cccc4C(C)C)c(=O)c23)C1` (stereo unspecified) gave STK33 kin inh 3, PD-1 reverse act 1 and NOMO-1 viab 46.
C[C@@H]1CN([C@@H](C)CO)C(=O)c2cc(NS(=O)(=O)c3ccc(Cl)cc3)ccc2O[C@H]1CN(C)Cc1ccc(Cl)c(Cl)c1 was read as PD-1 reverse act -1 and NOMO-1 viab 119*.
Screening C[C@H](CO)N1C[C@H](C)[C@@H](CN(C)Cc2ccc(Oc3ccccc3)cc2)Oc2c(NC(=O)c3cnccn3)cccc2C1=O returned PD-1 reverse act -7 and NOMO-1 viab 106*.
`O=C1O[C@H](c2ccccc2)[C@H](c2ccccc2)N2[C@H]1[C@@H](C(=O)N1CCCCCCC1)[C@]1(C(=O)Nc3ccc(C#CC4(O)CCCCCC4)cc31)[C@H]2c1ccc(OCCO)cc1` gave STK33 kin inh 18.
Screening Cc1ccc(S(=O)(=O)Nc2ccc3c(c2)C(=O)N([C@@H](C)CO)C[C@H](C)[C@@H](CN(C)Cc2ccc(C(=O)Nc4ccccc4N)cc2)O3)cc1 returned PD-1 reverse act -2 and NOMO-1 viab 65.
`C[C@@H]1CN([C@H](C)CO)C(=O)Cc2cc(NC(=O)Nc3ccc(F)cc3)ccc2O[C@H]1CN(C)Cc1ccc(Oc2ccccc2)cc1` gave STK33 kin inh 1, PD-1 reverse act -2 and NOMO-1 viab 123*.
`COc1cccc(S(=O)(=O)NCC(=O)N2CCCCC2C)c1` (stereo unspecified) gave STK33 kin inh 4, PD-1 reverse act 0 and NOMO-1 viab -4.
`Cc1ccc(S(=O)(=O)NCCSc2nnc(Nc3ccccc3)s2)cc1` gave STK33 kin inh 6 and NOMO-1 viab 46.
For CS(=O)(=O)N(CC(=O)Nc1ccccc1C(=O)N1CCOCC1)c1cc(C(F)(F)F)ccc1Cl the results were STK33 kin inh 3, PD-1 reverse act 0 and NOMO-1 viab 25.
CC(C)NC(=O)Nc1cccc2c1O[C@H](CN(C)Cc1ccc(Cl)c(Cl)c1)[C@@H](C)CN([C@@H](C)CO)C2=O was read as PD-1 reverse act -3 and NOMO-1 viab 54.
`CN(C)c1nc(C(C)(C)C)cc2c1C(=O)NC2=O` gave PD-1 reverse act 0 and NOMO-1 viab -18.
For O=C(CN1C(=O)c2ccccc2C1=O)c1ccc(C(F)(F)F)cc1 the results were PD-1 reverse act 3 and NOMO-1 viab -16.
`Cc1cc(C)c2oc(-c3ccc(NC(=O)COc4ccc([N+](=O)[O-])cc4)cc3)nc2c1` gave STK33 kin inh 1 and NOMO-1 viab 67.
Screening C[C@@H]1CN([C@H](C)CO)C(=O)c2cccc(NC(=O)Nc3ccc(F)cc3)c2O[C@H]1CN(C)Cc1ccc(C(=O)Nc2ccccc2N)cc1 returned PD-1 reverse act -3 and NOMO-1 viab 127*.
C[C@@H]1CN([C@H](C)CO)C(=O)c2cccc(NC(=O)C3CC3)c2O[C@@H]1CN(C)Cc1ccc(Oc2ccccc2)cc1 was read as NOMO-1 viab 2.
Screening S=c1nc(C23CC4CC(CC(C4)C2)C3)[nH][nH]1 returned STK33 kin inh 0, PD-1 reverse act 3 and NOMO-1 viab -1.
Screening COc1ccc(C(=O)Oc2c(S(=O)(=O)c3ccccc3)c(C)nn2-c2ccccc2)cc1 returned STK33 kin inh -3, PD-1 reverse act -1 and NOMO-1 viab 116*.
`O=C(c1ccccc1)c1cc[n+](Cc2ccccn2)cc1` gave PD-1 reverse act 0 and NOMO-1 viab 63.
Screening O=[N+]([O-])c1cccc(CSc2nnc(-c3ccco3)n2-c2ccccc2)c1 returned STK33 kin inh 2, PD-1 reverse act -1 and NOMO-1 viab -5.

Compound activity as filed in PubChem BioAssay.
